Compound activity from PubChem BioAssay.
DRD3 agonist: qHTS of D3 Dopamine Receptor Agonist: qHTS; D3R DiscoveRx beta-arrestin cells, luminescence, 90 min; actives 0.58% (n = 410,000); max activation, %; D(3) dopamine receptor (Homo sapiens), P35462; AID 652048, 2013; in the data active = max activation above about 30%
Target sequence (P35462 whole entry, looked up): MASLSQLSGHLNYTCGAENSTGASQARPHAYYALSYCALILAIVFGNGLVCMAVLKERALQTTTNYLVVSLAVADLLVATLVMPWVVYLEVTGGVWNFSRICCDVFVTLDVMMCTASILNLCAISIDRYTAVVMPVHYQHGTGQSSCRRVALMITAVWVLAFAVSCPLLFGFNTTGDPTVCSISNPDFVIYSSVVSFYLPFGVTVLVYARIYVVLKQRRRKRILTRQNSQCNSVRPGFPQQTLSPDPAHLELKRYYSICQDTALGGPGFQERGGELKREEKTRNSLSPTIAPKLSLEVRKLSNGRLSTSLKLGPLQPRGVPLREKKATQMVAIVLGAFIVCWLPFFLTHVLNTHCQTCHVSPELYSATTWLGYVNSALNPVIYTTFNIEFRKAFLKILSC
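Agonist mode: compounds and dopamine controls were applied to plated cells for 90 min at 37 degrees C after an overnight attachment at 1500 cells/well. Luminescent read-out followed 30 - 60 minutes at room temperature with DiscoveRx detection reagent.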
IL-1B inflam inh: qHTS for Inhibitors of Inflammasome Signaling: IL-1-beta AlphaLISA Primary Screen. THP-1 LPS/ATP IL-1B secretion, AlphaLISA, 16 h; stronger effect = lower value. activity change, % at 57.5 µM. actives 4.7% (n = 360,000); in the data active = activity change below about -50%; inconclusive = mostly about -30% to -49%
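Secreted IL-1B measured by AlphaLISA bead assay after 16 h compound exposure of THP-1 cells; compounds (final up to 57.5 uM) added 1 h before LPS (250 ng/mL) and ATP (1.25 mM) stimulation; lower signal means less secretion.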
D3 antag: qHTS of D3 Dopamine Receptor Antagonist: qHTS | D3R cells, DiscoveRx beta-arrestin luminescence, antagonist mode; stronger effect = lower value | actives 2.5% (n = 360,000) | D(3) dopamine receptor (Homo sapiens), P35462 | max response, negative = inhibition, %; in the data active = max response below about -50%; inconclusive = no clear call, values can overlap the other calls
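Cells expressing the human receptor were seeded at 1500 cells/well, incubated overnight at 37 degrees C in 5% CO2, then exposed to library compounds with dopamine controls for 90 minutes at 37 degrees C before luminescent detection.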
DT40 TDP1 no CPT: qHTS for Inhibitors of human tyrosyl-DNA phosphodiesterase 1 (TDP1): qHTS in cells in absence of CPT; DT40 Tdp1-/- hTDP1 cells, no CPT, ATP luminescence, 48 h; Potency, µM (titrated, usually from 46.2 µM), hits mostly inhibitors; actives 15% (n = 420,000); AID 686978, 2013; note: nearly all actives have a fitted effect of over 55% in size
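Chicken DT40 Tdp1-/- cells stably complemented with human TDP1 were seeded at 400 cells/well with DMSO in place of 20 nM camptothecin. After compound pinning, cells grew at least 48 hr at 37 °C; viability read by CellTiter-Glo luminescence.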
TDP1 cell CPT: qHTS for Inhibitors of human tyrosyl-DNA phosphodiesterase 1 (TDP1): qHTS in cells in presence of CPT; Potency, µM (doses to about 46.2 µM), usual class: inhibitors; AID 686979, 2013; chicken DT40 Tdp1-/-;hTDP1 cells + 20 nM CPT, ATP luminescence, 48 h; actives 12% (n = 420,000); note: nearly all actives have a fitted effect of over 55% in size
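Cell growth measured by CellTiter-Glo luminescence after a minimum 48 h, 37 C compound exposure with 20 nM CPT in Tdp1-knockout DT40 cells stably expressing hTDP1, seeded 400/well; qHTS titration format.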
ClpP mod: qHTS Assay for Activators of ClpP; AID 651965, 2013; purified B. subtilis ClpP, FRET peptide cleavage, 20 min; actives 1.9% (n = 340,000); Potency, µM (highest dose often 57.5 µM); active = well fitted falling curve with a large enough effect; inconclusive = small, poorly fitted or top-dose-only effect; inactive = no such curve, though single readings can be large or run the other way; note: the source files actives as falling curves though it sought activators and does not explain the sign; nearly all actives have a fitted effect of over 65% in size
Target sequence (P80244 whole entry, looked up): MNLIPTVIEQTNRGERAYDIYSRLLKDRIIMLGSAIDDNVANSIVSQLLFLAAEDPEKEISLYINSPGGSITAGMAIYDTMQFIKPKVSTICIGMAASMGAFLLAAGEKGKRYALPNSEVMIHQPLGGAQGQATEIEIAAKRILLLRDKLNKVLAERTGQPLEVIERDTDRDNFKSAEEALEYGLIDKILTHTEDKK
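Purified B. subtilis ClpP, 10 microg/mL final in Tris/HCl pH8 with KCl, BSA, glycerol and Tween-20, cleaved an Abz/nitrotyrosine-quenched decapeptide. Fluorescence (ex 320, em 430) was read at 0 and 20 min at room temperature. Delta was normalized to 5.8 microM ADEP and DMSO/no-enzyme controls.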
Numbers stand for hits; . = inactive; ? = inconclusive; / = not tested or not shown; [ ] = dose if it differs, or a comment. Compounds with a hit are over-represented: about 21% of the library has one in this group of screens. Unless noted, calls come from the whole dose curve; as a rule, active = well fitted inhibition curve with a large enough effect; inconclusive = small, poorly fitted or top-dose-only effect; inactive = flat fitted curve, though single readings scatter.

SMILES	DRD3 agonist	IL-1B inflam inh	D3 antag	DT40 TDP1 no CPT	TDP1 cell CPT	ClpP mod
CCCC(=O)C1=C(O)C(C(=O)OC)C(C)(C)CC1=Nc1ccc(Br)cc1 (configuration not stated)	.	.	.	23µM	?	.
Nc1nonc1C(=O)NCCNCc1c(OCc2ccccc2F)ccc2ccccc12	.	-81	-55	11µM	11µM	.
CCn1cc(C(=O)N2CCN(C(=O)c3ccco3)CC2)c2cc(OC)c(OC)cc2c1=O	.	.	.	.	.	.
CCn1c(C)cc(/C=C2/SC(=S)N(CC(=O)O)C2=O)c1C	.	.	.	.	.	.
Cc1cc(C)cc(Oc2cc(NC(=O)c3cn(C)nc3C)cc([N+](=O)[O-])c2)c1	.	.	.	1.4µM	2.2µM	.
CC(C)(C)OC(=O)N(CCc1ccccc1)Cc1cccc(OCc2cccc(NC(=O)C3CC3)c2)c1	.	?	.	?	?	.
NCC1O[C@H](O[C@@H]2C(O)[C@H](O[C@H]3OC(CO)C(O)C(N)C3O)[C@@H](N)C[C@H]2N)[C@@H](N)CC1O (some centres not stated)	/	/	/	.	.	/
Cc1ccc(N(C(=O)c2csnn2)C(C(=O)NC2CCCCC2)c2ccncc2)cc1 (configuration not stated)	.	.	.	.	.	.
CC1(C)Cc2c(C#N)c(NCCN3CCOCC3)nc(-c3ccccc3)c2CO1	.	.	.	.	?	/
Cc1ccc(NC(=O)CN(C)C(=O)c2ccccc2Sc2ccccc2C#N)cc1	.	.	.	15µM	?	/
C#CCN(C[C@@H]1[C@@H](OC(=O)NCc2ccco2)[C@@H](OC(=O)NCc2ccco2)CN(C(=O)OC(C)C)N1C(=O)OC(C)C)S(=O)(=O)c1ccc(C)cc1	.	-98	.	9.2µM	15µM	.
COc1ccc(/C=C/c2nc3ccccc3n2Cc2ccccc2OC)cc1	.	-201	.	8.2µM	7.3µM	/
O=C1N[C@@H](c2ccccc2)COC(=O)[C@H](Cc2ccc(F)cc2)CC/C=C/C[C@H]1CC(=O)N(CCO)Cc1ccccc1	.	.	.	15µM	18µM	.
COC(=O)C1=CN(c2ccc(C)cc2)C(N)=C(C#N)C1c1ccc(OC)cc1 (configuration not stated)	.	.	.	?	?	.
CCc1noc(C)c1C(=O)N(CC)CC(=O)NCc1ccc(F)cc1	.	.	.	.	.	.
COc1cc2cc(CCCOC(=O)c3ccc(F)cc3)oc(=O)c2cc1OC	.	.	.	.	.	.
Cc1coc(C)c1C(=O)CC1(O)C(=O)N(CCc2ccccc2)c2ccccc21 (configuration not stated)	.	.	.	?	?	.
COc1ccc2nc(SCC(=O)N3CCCCCC3)c(C#N)cc2c1	.	?	?	16µM	?	.
Cc1ccc(N2C=Nc3ccc(C)c4nc(C)cc2c34)cc1	.	-52	.	?	?	22µM
COc1ccc(S(=O)(=O)N2CCOCC2)cc1N(C)S(=O)(=O)c1ccc(C)cc1	.	.	.	?	?	.
COc1ccc(-c2csc(NC(=O)CS(=O)(=O)c3ccccc3)n2)cc1OC	.	?	.	16µM	?	.
Cc1cc(C=C2C(=O)CCCC2=O)c(C)n1-c1ccccc1	.	.	.	?	.	.
COc1ccc(OC)c(NC(=O)CCn2cccn2)c1	.	/	/	.	.	.
Cc1c(CC(C)C)nc(N)c(C#N)c1-c1ccccc1	.	.	.	?	?	?
CCOc1ccccc1-c1nc(C(N)=O)c2[nH]c(=O)n(-c3ccc(F)cc3)c2n1	.	.	.	.	.	.
SMILES	DRD3 agonist	IL-1B inflam inh	D3 antag	DT40 TDP1 no CPT	TDP1 cell CPT	ClpP mod
CCOC(=O)C1=C(C(=O)OCC)c2ccc(OC)c(OC)c2C1	.	.	.	18µM	.	/
CN1CCCN(C(=O)c2cccc(Cl)c2)CC1	.	.	.	.	.	.
CCC/C(=C1/c2ccccc2C(=O)N1c1ccccc1)c1cnc(OC)nc1	.	.	.	.	?	.
O=C(O)c1c(Cl)cccc1Nc1ccccc1	.	.	.	23µM	.	/
CCn1nc2cc(C(=O)NCC34CC5CC(CC(C5)C3)C4)ccc2c1OC	.	.	.	?	?	.
Cc1ccc(CNC(=O)CCCn2nc(C)n3c(cc4sccc43)c2=O)cc1	.	/	/	.	.	.
CCN1C[C@@H]2[C@@H]3C(=O)N(Cc4ccccc4)C(=O)[C@@H]3[C@](C)(C1=O)N2C(=O)c1ccc(C(F)(F)F)cc1	.	.	.	.	.	.
COc1ccc(CNC(=O)Cc2c(C)c3c(cc(C)c4c(C)coc43)oc2=O)cc1	.	/	/	.	.	?
COc1cc(OC)cc(C(=O)Nc2ccc(S(=O)(=O)N3CCCCC3c3cccnc3)cc2)c1 (configuration not stated)	.	/	/	26µM	?	.
CCOc1ccc(CNC(=O)C2CCN(S(=O)(=O)N3CCCCC3)CC2)cc1	.	/	/	?	?	.
CCN(CC)c1ccc(NC(=O)CSc2nc(C3CC3)nc3ccccc23)cc1C	.	.	.	5.2µM	4.1µM	/
COC(=O)c1cccc(Nc2c(-c3ccc(OC)cc3)nc3nc[nH]n23)c1	.	/	/	?	21µM	.
Cc1ccc(CNC(=O)C2CCN(S(=O)(=O)c3ccc(Br)s3)CC2)cc1	.	.	.	?	.	/
CC1CCCC(C)N1CC(O)Cn1c2ccccc2c2ccccc21 (configuration not stated)	.	.	.	2.59µM	1.84µM	.
O=C(N/N=C/c1ccncc1)c1cc2ccccc2o1	.	-52.5	.	.	.	/
Cc1cccc(OCCCC(=O)NC(C)C)c1	.	.	.	23µM	.	.
O=C(N/N=C1/C(=O)c2cccc3cccc1c23)c1ccc(Cl)cc1	.	.	.	4.6µM	4.1µM	.
O=[N+]([O-])c1ccc(NN=C2CC3CCC2C3)c([N+](=O)[O-])c1 (configuration not stated)	.	.	.	16µM	18µM	.
Cc1ccc(C)c(NC(=O)Cn2c(=O)n(Cc3ccco3)c(=O)c3oc4ccccc4c32)c1	.	/	/	10.3µM	16.4µM	31.6µM
CCN(CC)S(=O)(=O)c1ccc(N2CCOCC2)c(NC(=O)c2ccc(NC(C)=O)cc2)c1	.	?	.	.	.	.
Cc1[nH]nc2c1C(c1cc(Br)cs1)C(C#N)=C(N)O2 (configuration not stated)	.	-101	.	5.2µM	4.1µM	.
FC(F)(F)c1cc(-c2ccccc2)nc2cc(-c3ccccc3)nn12	.	/	/	.	.	.
COc1ccc(OC)c(-c2cc(C(=O)O)c3cc4ccccc4cc3n2)c1	.	.	.	.	.	.
CCN1C(=O)C2(c3ccccc31)c1c(oc3ccc(C)cc3c1=O)C(=O)N2CCCOC(C)C (configuration not stated)	.	/	/	?	?	.
Cc1ccc(NC(=O)c2n[nH]c(=O)c3ccccc23)cc1S(=O)(=O)N1CCOCC1	.	.	.	?	?	.
C[n+]1ccc(CC2C(=[N+]([O-])[O-])C=Nc3ncnn32)cc1 (configuration not stated)	.	.	.	.	.	.
Cc1sc2ncnc(NCCN3CCOCC3)c2c1C	.	.	?	18.4µM	13µM	.
CC1CN(C(=O)Nc2ccc(C(=O)NCCc3ccccc3)cc2)c2ccccc2S1 (configuration not stated)	.	/	/	?	?	.
